Measured values: PubChem BioAssay (NCATS)
Records with an inconclusive call do not appear. Activity calls are given as the source filed them. Unless noted, calls come from the whole dose curve; as a rule, active = well fitted curve in either direction with a large enough effect (not every such curve was filed as active); inconclusive = small, poorly fitted or top-dose-only effect, or another doubt; inactive = flat fitted curve, though single readings scatter.

Key:
[1] = target: Lysosomal acid glucosylceramidase (Homo sapiens) (UniProt P04062); assay: Glucocerebrosidase-p2 (AID 348; in the data active = potency below about 10 µM; note: potency is the fitted concentration of half-maximal effect); conditions: purified GBA, blue fluorogenic substrate, 40 min
Summary of the method: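 Compounds titrated from 0.6 nM upwards against 0.2 nM enzyme in pH 5.9 citric acid/KH2PO4, taurocholate, tween-20; blue fluorogenic substrate 80 uM, 40 min room temperature, stopped and read Ex 365/Em 440 for AC50.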

[2] = AP1 Signaling Pathway (AID 357); conditions: ME-180 AP-1-bla reporter, EGF-induced, beta-lactamase ratio, 5 h; at 7.69 µM (top of the series) unless noted;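 note: ME-180 reporter cells stimulated with EGF at its EC50 level; % is set by controls: 0 for no effect and ±100 for the full control effect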
Summary of the method: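 Beta-lactamase reporter under AP-1 response element, ME-180 background. Stimulus: EC50 EGF. Compound exposure 5 h, 37 °C. Detection: CCF4, 2.5 h RT, 460/530 nm. Values: AC50 from titration.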

[3] = NFAT Signaling Pathway (AID 444); conditions: Jurkat NFAT-bla M1, carbachol, beta-lactamase ratio, 5 h; at 7.69 µM (top of the series) unless noted;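 note: carbachol stimulus at about its EC50 of 1 µM final; % is set by controls: 0 for no effect and ±100 for the full control effect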
Summary of the method: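 Jurkat cells carrying an NFAT-driven β-lactamase reporter and co-transfected muscarinic M1 receptor were treated with compound plus carbachol (1 uM final, an EC50 level) for 5 h at 37 °C. CCF4 loading followed for 1 h at RT; 460/530 nm ratio gave %activity.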

[4] = Stat Signaling Pathway (AID 446); conditions: ME-180 SIE beta-lactamase reporter, IL-6 stimulated, 5 h; at 7.69 µM (top of the series) unless noted;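 note: ME-180 cervical cancer cells given 40 pM IL-6 alongside compound; SIE-controlled beta-lactamase reporter measured as 460/530 nm FRET emission ratio; % is set by controls: 0 for no effect and ±100 for the full control effect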
Summary of the method: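 ME-180 SIE-bla cells; overnight plating; cpd + IL-6 40 pM, 5 h, 37 C; LiveBLAzer 2.5 h RT; 460/530 nm emission ratio. Normalized to 300 pM IL-6 and 125 nM JAK inhibitor controls.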

[5] = target: Glucocorticoid receptor (Homo sapiens) (UniProt P04150); assay: GR-GFP Redistribution (AID 450;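 active = compounds whose dose series gives a full or clear partial fitted curve of increased nuclear translocation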; note: potency is the fitted concentration of half-maximal effect); conditions: U2OS GR-GFP nuclear translocation, laser cytometry, 2 h
[6] = target: Glucocorticoid receptor (Homo sapiens) (UniProt P04150); assay: GR-EFC Redistribution (AID 451; calls by dose curve; note: potency is the fitted concentration of half-maximal effect); conditions: CHO-K1 GR-EFC translocation, beta-gal luminescence, 2 h
Summary of the method: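 CHO-K1 cells stably expressing nuclear-localized β-gal enzyme acceptor and GR fused C-terminally to the enzyme donor fragment; ligand-driven nuclear translocation restores β-gal by complementation. Compounds titrated up to 46 uM final, 2 h at 37 °C; luminescence read.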

[7] = target: Mitogen-activated protein kinase 10 (Mus musculus) (UniProt Q61831); assay: JNK3 AlphaScreen Assay (AID 530); conditions: JNK3 lysate, c-Jun phosphorylation; series mostly up to 57.1 µM;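 note: kinase came from lysate of stimulated human HepG2 cells; signal reports phosphorylation of biotinylated GST-cJun 1-79 at Ser73 with 10 µM ATP; % is set by controls: 0 for no effect and ±100 for the full control effect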
Summary of the method: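 JNK3 came from HepG2 lysates pre-activated with IL-1beta and TNF-alpha and phosphorylated biotinylated GST-cJun (1-79) at 10 uM ATP, pH 7.6, room temperature. Compounds were titrated. AlphaScreen signal used anti-phospho-cJun (Ser73) antibody.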

[8] = target: 3',5'-cyclic-AMP phosphodiesterase 4B (Homo sapiens) (UniProt Q07343); assay: qHTS Assay for Inhibitors of PDE-IV (AID 607; active = well fitted activation curve with a large enough effect in the main read-out, with a control signal flat, not every such curve was filed as active; note: % of control where 0% means no effect); conditions: HEK293 ACTOne CNG channel cells, membrane potential fluorescence; series mostly up to 22.9 µM
Summary of the method: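 ACTOne HEK293 cells carry a modified cAMP-gated CNG channel and express endogenous PDE4; plated 1000 cells/well, compounds up to 22.9 uM final. Membrane-potential dye fluorescence (ex 535/em 590) was read; parental cells received 10 uM forskolin + 100 uM RO 20-1724.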

[9] = Counterscreen qHTS for small molecule stabilizers of the endoplasmic reticulum resident proteome: GLuc-NoTag assay (AID 1508627; active = well fitted curve in the direction sought with a large enough effect; an effect the other way counts as inactive or inconclusive;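 note: SH-SY5Y cells given compound then 100 nM thapsigargin to empty ER calcium; 0% = thapsigargin alone and -100% = DMSO vehicle control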); conditions: Gaussia luciferase NoTag secretion counterscreen, luminescence, thapsigargin 100 nM for final 4 h; series mostly up to 76.4 µM
Summary of the method: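 SH-SY5Y cells stably expressing constitutively secreted GLuc (no SERCaMP tag) were pre-incubated 5 h, treated with compound for 19 h, then 100 nM thapsigargin for 4 h at 37C; medium GLuc read by coelenterazine luminescence.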

[10] = qHTS Assay for Lipid Storage Modulators (AID 1519; calls by dose curve); conditions: Drosophila S3 cells, BODIPY lipid droplet/cell ratio, laser cytometry, cells loaded with oleic acid; for activity change, negative = inhibition: at 57.5 µM (top of the series)
Summary of the method: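 Cells seeded at 5,000 per well were treated with compounds over a concentration series and loaded with oleic acid (400 uM, as added). Lipid droplet fluorescence (488 nm excitation, 500-530 nm channel) was read by laser-scanning cytometry and normalized to 20 uM Triacsin C.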

[11] = Confirmatory qHTS for small molecule stabilizers of the endoplasmic reticulum resident proteome: Secreted ER Calcium Modulated Protein (SERCaMP) assay (AID 1508628; active = well fitted curve in the direction sought with a large enough effect; an effect the other way counts as inactive or inconclusive; note: nearly all actives have a fitted effect of over 40% in size; note: potency is the fitted concentration of half-maximal effect); conditions: SERCaMP secreted luciferase ER calcium/proteostasis reporter; series mostly up to 76.3 µM
Summary of the method: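 We seeded SH-SY5Y-GLuc-SERCaMP cells, added compounds (three concentrations in the primary run, eleven up to 76.6 uM in confirmation), incubated 16 h, depleted ER calcium with thapsigargin, and read luciferase 4 h later.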

[12] = Cell Viability qHTS for small molecule stabilizers of the endoplasmic reticulum resident proteome (AID 1508629; active = well fitted curve in the direction sought with a large enough effect; an effect the other way counts as inactive or inconclusive); conditions: cell viability counter-screen, 100 nM thapsigargin for final 4 h
[13] = target: Cytochrome P450 1A2 (Homo sapiens) (UniProt P05177); assay: p450-cyp1a2 (AID 410; calls by dose curve; note: potency is the fitted concentration of half-maximal effect;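 for activity change, negative = inhibition: -100% = full effect of reference inhibitor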); conditions: recombinant CYP1A2, luciferin-ME demethylation, luminescence; series mostly up to 57 µM
Summary of the method: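 Human CYP1A2 (20nM) demethylated Luciferin-ME at its Km (100uM) in 100mM KPO4. After 10 min compound preincubation, NADPH regeneration ran the reaction 60 min at room temperature. Luciferin was read by luminescence, normalized to 57 uM furafylline.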

[14] = target: Dual specificity protein kinase CLK4 (Homo sapiens) (UniProt Q9HAZ1); assay: qHTS Assay for Inhibitors of CDC-like Kinase 4 (Kinase-Glo Assay) (AID 1770; active = well fitted curve in the direction sought with a large enough effect; an effect the other way counts as inactive or inconclusive; note: nearly all actives have a fitted effect of over 65% in size; note: potency is the fitted concentration of half-maximal effect); conditions: recombinant Clk4, Kinase-Glo ATP depletion luminescence; series mostly up to 66.7 µM
Summary of the method: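 Readout: Kinase-Glo luminescence from ATP left after a 4.5 h room-temperature reaction of 25 nM Clk4 with 100 uM RS peptide and 1 uM ATP (final). Buffer: 25 mM Tris pH 7.5, 10 mM MgCl2.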

[15] = target: Dual specificity protein kinase CLK4 (Homo sapiens) (UniProt Q9HAZ1); assay: qHTS Assay for Inhibitors of CDC-like Kinase 4 (ADP-Glo Assay) (AID 1771; active = well fitted curve in the direction sought with a large enough effect; an effect the other way counts as inactive or inconclusive; note: nearly all actives have a fitted effect of over 70% in size; note: potency is the fitted concentration of half-maximal effect); conditions: recombinant CLK4, ADP-Glo luminescence; series mostly up to 80 µM
Summary of the method: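 Clk4 (25 nM) was incubated 1 hr at room temperature with 100 uM RS repeat peptide and 1 uM ATP in buffer with 2 mM MgCl2, 0.5 mM EGTA, 2.5 mM DTT. ADP formed was quantified by ADP-Glo luminescence.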

[16] = target: Dual specificity protein kinase CLK4 (Homo sapiens) (UniProt Q9HAZ1); assay: qHTS Assay for Inhibitors of CDC-like Kinase 4 (ADP-FP Assay) (AID 1795; active = well fitted curve in the direction sought with a large enough effect; an effect the other way counts as inactive or inconclusive;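 note: recombinant human CLK4 phosphorylating RS repeat peptide at 1 µM ATP; % is set by controls: 0 for no effect and ±100 for the full control effect; nearly all actives have a fitted effect of over 60% in size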); conditions: Transcreener ADP fluorescence polarization; series mostly up to 50 µM
Summary of the method: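 FP readout: Orange Transcreener ADP2 tracer (4 nM) plus ADP antibody, read after 30 min at room temperature. Kinase step: 6.25 nM Clk4, 100 uM RS peptide, 1 uM ATP, pH 7.5, 1 h.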

[17] = target: Ubiquitin carboxyl-terminal hydrolase 1 (Homo sapiens) (UniProt O94782); assay: Inhibitors of USP1/UAF1: Pilot qHTS (AID 504865; active = well fitted curve in the direction sought with a large enough effect; an effect the other way counts as inactive or inconclusive;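 note: rhodamine fluorescence freed from ubiquitin-rhodamine substrate followed over time; top concentration of the series differs between compounds; % is set by controls: 0 for no effect and ±100 for the full control effect; nearly all actives have a fitted effect of over 35% in size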); conditions: purified USP1/UAF1, Ub-rhodamine cleavage fluorescence; series mostly up to 54.9 µM
Summary of the method: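 1nM USP1/UAF1 + cpd, 15 min RT; start w/ Ub-Rho 150nM final; kinetic FL 480/540 nm, 6 reads q60 s. Buffer 50mM HEPES pH 7.8, 0.5mM EDTA, 1mM TCEP, 0.01% Tween-20, 0.1 mg/ml BSA.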

[18] = target: Cytochrome P450 3A4 (Homo sapiens) (UniProt P08684); assay: qHTS Assay for Activators of Cytochrome P450 3A4 (AID 885; active = well fitted curve in the direction sought with a large enough effect; an effect the other way counts as inactive or inconclusive; note: nearly all actives have a fitted effect of over 65% in size); conditions: recombinant CYP3A4, Luciferin-PPXE luminescence, 60 min; series mostly up to 57.1 µM
Summary of the method: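 20nM CYP3A4 + 25uM Luciferin-PPXE (=KM), 200mM KPO4; cpd 10 min RT; NADPH regen, 60 min RT; stop w/ detection buffer, 20 min; luminescence. Normalized to 57 uM ketoconazole.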

[19] = measured here: cell count channel max response
[20] = measured here: lipid channel max response

Sequence of Cytochrome P450 1A2 (Homo sapiens) (P05177 whole entry, looked up): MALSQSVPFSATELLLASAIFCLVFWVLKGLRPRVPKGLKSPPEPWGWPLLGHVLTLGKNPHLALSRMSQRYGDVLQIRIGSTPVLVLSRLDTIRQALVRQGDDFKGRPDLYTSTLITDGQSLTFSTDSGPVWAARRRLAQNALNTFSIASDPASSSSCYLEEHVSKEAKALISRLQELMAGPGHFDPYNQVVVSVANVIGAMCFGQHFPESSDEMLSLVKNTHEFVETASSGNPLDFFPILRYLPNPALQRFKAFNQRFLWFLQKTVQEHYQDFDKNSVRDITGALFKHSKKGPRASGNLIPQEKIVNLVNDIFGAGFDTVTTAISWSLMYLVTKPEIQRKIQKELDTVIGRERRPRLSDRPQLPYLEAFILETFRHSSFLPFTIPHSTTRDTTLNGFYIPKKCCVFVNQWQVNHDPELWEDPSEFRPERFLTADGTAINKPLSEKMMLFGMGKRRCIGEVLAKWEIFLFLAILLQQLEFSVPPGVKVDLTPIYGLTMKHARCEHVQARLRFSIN
Sequence of 3',5'-cyclic-AMP phosphodiesterase 4B (Homo sapiens) (Q07343 whole entry, looked up): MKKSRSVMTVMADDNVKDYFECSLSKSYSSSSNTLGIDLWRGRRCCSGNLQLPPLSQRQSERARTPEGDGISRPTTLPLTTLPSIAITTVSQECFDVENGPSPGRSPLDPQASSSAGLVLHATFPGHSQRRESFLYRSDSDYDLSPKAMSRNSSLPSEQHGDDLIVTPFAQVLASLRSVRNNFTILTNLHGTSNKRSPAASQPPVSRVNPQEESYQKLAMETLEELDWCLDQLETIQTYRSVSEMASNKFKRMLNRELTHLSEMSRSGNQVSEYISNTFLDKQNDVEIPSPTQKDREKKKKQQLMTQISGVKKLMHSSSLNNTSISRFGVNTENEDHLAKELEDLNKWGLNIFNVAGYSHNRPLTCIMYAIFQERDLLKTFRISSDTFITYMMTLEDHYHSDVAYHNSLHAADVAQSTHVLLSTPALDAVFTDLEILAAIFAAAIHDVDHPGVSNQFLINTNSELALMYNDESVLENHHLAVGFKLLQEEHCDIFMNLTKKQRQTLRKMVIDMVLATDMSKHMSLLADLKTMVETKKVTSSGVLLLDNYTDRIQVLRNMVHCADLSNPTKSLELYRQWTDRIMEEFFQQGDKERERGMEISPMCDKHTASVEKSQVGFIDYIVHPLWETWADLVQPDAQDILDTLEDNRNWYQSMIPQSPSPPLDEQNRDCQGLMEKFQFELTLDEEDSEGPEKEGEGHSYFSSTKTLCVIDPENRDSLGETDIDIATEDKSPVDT
Sequence of Glucocorticoid receptor (Homo sapiens) (P04150 whole entry, looked up, the tested form may be a part): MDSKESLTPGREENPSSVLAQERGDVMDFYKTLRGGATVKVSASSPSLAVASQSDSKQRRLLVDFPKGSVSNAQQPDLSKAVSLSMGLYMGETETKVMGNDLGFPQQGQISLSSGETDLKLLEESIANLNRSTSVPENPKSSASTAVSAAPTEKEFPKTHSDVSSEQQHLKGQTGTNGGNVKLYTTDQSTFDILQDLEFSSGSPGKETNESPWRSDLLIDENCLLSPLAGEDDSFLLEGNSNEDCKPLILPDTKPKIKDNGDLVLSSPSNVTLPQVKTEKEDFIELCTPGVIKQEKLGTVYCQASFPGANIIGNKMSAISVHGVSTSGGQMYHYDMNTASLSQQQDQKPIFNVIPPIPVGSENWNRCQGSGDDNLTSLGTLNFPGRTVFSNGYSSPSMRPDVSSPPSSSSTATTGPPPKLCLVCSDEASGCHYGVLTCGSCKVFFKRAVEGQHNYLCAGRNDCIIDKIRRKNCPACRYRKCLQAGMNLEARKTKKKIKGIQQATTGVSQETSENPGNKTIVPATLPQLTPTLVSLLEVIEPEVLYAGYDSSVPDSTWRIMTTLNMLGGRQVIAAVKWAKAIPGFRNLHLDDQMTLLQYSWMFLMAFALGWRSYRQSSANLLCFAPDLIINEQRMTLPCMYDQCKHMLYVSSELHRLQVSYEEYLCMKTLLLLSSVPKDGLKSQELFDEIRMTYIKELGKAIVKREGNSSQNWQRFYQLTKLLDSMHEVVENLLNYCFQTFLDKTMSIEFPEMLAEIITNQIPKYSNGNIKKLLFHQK
Sequence of Lysosomal acid glucosylceramidase (Homo sapiens) (P04062 whole entry, looked up): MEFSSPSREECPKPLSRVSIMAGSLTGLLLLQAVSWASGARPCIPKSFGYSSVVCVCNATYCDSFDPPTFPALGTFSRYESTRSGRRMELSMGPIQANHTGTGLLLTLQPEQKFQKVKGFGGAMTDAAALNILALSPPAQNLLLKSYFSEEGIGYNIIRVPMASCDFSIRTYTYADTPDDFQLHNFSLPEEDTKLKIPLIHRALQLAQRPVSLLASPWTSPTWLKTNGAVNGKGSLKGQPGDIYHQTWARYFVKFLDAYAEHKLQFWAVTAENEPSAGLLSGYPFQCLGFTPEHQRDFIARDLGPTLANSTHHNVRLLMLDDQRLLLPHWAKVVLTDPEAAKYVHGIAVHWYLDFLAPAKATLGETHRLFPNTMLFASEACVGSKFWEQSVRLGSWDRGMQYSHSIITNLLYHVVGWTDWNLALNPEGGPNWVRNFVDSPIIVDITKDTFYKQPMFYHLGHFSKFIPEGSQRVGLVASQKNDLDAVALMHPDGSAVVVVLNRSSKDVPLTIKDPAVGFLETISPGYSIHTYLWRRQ
Sequence of Ubiquitin carboxyl-terminal hydrolase 1 (Homo sapiens) (O94782 whole entry, looked up): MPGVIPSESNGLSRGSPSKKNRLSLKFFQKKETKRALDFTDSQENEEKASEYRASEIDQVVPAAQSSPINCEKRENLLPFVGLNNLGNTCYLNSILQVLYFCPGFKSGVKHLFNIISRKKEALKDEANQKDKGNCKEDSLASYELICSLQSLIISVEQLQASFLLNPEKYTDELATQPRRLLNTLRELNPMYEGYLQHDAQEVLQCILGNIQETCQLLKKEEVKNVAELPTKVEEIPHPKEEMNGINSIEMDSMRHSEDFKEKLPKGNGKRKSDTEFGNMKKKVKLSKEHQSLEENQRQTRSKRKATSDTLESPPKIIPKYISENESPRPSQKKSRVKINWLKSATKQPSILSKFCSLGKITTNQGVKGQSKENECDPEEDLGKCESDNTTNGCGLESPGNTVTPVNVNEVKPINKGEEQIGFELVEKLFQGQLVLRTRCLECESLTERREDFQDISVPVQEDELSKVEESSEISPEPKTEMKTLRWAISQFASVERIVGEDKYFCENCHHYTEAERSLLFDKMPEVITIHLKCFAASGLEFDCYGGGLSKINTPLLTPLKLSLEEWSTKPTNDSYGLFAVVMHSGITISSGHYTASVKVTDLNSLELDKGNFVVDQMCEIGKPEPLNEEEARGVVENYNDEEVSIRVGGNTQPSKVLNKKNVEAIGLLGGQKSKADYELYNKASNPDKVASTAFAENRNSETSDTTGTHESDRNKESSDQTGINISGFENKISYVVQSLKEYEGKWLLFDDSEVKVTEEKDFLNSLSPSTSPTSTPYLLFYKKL
Sequence of Dual specificity protein kinase CLK4 (Homo sapiens) (Q9HAZ1 whole entry, looked up): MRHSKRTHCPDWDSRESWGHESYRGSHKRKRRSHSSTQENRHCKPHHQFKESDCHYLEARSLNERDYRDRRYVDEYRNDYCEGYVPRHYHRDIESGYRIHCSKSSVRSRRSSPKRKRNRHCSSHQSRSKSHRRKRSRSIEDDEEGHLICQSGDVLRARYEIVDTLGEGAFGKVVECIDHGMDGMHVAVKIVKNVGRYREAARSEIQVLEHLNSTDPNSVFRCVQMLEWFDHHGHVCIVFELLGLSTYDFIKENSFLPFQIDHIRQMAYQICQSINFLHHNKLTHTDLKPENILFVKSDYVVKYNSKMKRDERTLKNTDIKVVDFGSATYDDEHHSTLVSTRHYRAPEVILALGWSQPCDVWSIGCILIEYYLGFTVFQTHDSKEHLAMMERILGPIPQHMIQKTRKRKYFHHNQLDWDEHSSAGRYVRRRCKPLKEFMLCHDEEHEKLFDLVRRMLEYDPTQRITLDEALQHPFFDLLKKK
Sequence of Cytochrome P450 3A4 (Homo sapiens) (P08684 whole entry, looked up): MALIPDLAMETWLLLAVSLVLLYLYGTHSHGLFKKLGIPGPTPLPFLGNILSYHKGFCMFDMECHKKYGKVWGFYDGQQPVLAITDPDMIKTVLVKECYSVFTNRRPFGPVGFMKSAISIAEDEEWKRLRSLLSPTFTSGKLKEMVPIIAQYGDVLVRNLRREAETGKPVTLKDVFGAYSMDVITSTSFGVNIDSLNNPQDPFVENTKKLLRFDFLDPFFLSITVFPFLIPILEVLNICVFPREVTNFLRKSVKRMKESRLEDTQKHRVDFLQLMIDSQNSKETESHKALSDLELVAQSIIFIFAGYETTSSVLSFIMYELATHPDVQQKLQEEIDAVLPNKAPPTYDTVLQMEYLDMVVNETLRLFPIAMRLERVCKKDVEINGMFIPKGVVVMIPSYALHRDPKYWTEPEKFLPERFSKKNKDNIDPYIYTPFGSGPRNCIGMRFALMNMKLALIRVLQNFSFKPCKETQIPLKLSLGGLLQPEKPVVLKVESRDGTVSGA

SMILES	Potency [1]	activity change, negative = inhibition [2]	activity change, negative = inhibition [3]	activity, negative = inhibition [4]	Potency [5]	Potency [6]	outcome [7]	Potency [8]	Potency [9]	activity change, negative = inhibition [10]	max response [10, 19] [%]	max response [10, 20] [%]	Potency [11]	max response [12]	Potency [13]	Potency [14]	Potency [15]	Potency [16]	Potency [17]	Potency [18]
COCCn1c(=O)c(CCc2ccccc2)nc2cnc(N3CCNCC3)nc21	> 11.4 µM (inactive)	-4.91% (inactive)	10.2% (inactive)	-1.73% (inactive)	> 9.22 µM (inactive)	> 46 µM (inactive)	inactive	inactive	inactive											
O=c1c(CCc2ccccc2)nc2cnc(N3CCNCC3)nc2n1CCc1ccccc1		9.43% (inactive)	27.2% (inactive)	16.4% (inactive)	> 9.22 µM (inactive)	> 46 µM (inactive)	inactive			2.33% (inactive)	-7.41	-3.07	inactive	-5.58% (inactive)						
Cc1nc2cnc(N3CCN(C)CC3)nc2n(-c2ccccc2)c1=O		-10.2% (inactive)	-6.35% (inactive)	-7.64% (inactive)	> 9.22 µM (inactive)	> 46 µM (inactive)	inactive	inactive	inactive	2.71% (inactive)	7.22	7.19			3.98 µM (active)	inactive	inactive	inactive	inactive	
O=C(c1cc(C(F)(F)F)cc(C(F)(F)F)c1)N1CCC2(CC1)CN(c1ccccn1)C2	0.37 µM (active)	-8.97% (inactive)		-17.5% (inactive)		> 46 µM (inactive)	inactive	inactive					inactive	-18% (inactive)	inactive					
c1cncc(-c2nc(N3CCNCC3)c3ccccc3n2)c1	> 11.4 µM (inactive)	8.36% (inactive)	7.65% (inactive)	4.77% (inactive)	> 46 µM (inactive)	> 46 µM (inactive)	inactive	inactive					22.4 µM (active)	15.1% (inactive)	2.51 µM (active)				inactive	inactive
COCCn1c(=O)c(CCc2ccccc2)nc2cnc(OC)nc21	> 11.4 µM (inactive)	-6.75% (inactive)	-10.3% (inactive)	-4.28% (inactive)	> 9.22 µM (inactive)	> 46 µM (inactive)	inactive		inactive						10 µM (active)					inactive
CCC(C)C(N)C(=O)NC(CC(N)=O)C(=O)NC(CC(C)C)C(=O)NC(CCCCN)C(=O)NC(C)C(=O)NC(CC(C)C)C(=O)NC(C)C(=O)NC(C)C(=O)NC(CC(C)C)C(=O)NC(C)C(=O)NC(CCCCN)C(=O)NC(CCCCN)C(=O)NC(C(=O)NC(CC(C)C)C(N)=O)C(C)CC (stereo not drawn)													inactive	16.1% (inactive)						
FC(F)(F)c1ccccc1-c1nccc(N2CCNCC2)n1	> 11.4 µM (inactive)	-4.79% (inactive)	-3.28% (inactive)	9.61% (inactive)		> 46 µM (inactive)	inactive	inactive		4.7% (inactive)	10.7	12.2	15.8 µM (active)		10 µM (active)	inactive	inactive	inactive	inactive	
COCCn1c(=O)c(-c2ccccc2)nc2cnc(Oc3ccc(OC)cc3)nc21	> 11.4 µM (inactive)	-27.8% (inactive)	0.481% (inactive)	-10.2% (inactive)	> 9.22 µM (inactive)	> 46 µM (inactive)	inactive						39.8 µM (active)	4.93% (inactive)	1.26 µM (active)	inactive	inactive	inactive	inactive	
COc1ccc(Oc2ncc3nc(-c4cc(F)cc(F)c4)c(=O)n(CCC#N)c3n2)cc1	> 11.4 µM (inactive)	-6.65% (inactive)	-14.9% (inactive)	-11.4% (inactive)	> 9.22 µM (inactive)	> 46 µM (inactive)		inactive					31.6 µM (active)	-0.74% (inactive)						
COCCn1c(=O)c(-c2ccc(F)cc2)nc2cnc(OCc3ccccc3)nc21	> 11.4 µM (inactive)	-23.2% (inactive)	-6.09% (inactive)		> 9.22 µM (inactive)	> 46 µM (inactive)	inactive	inactive	inactive											inactive
COCCn1c(=O)c(-c2ccccc2)nc2cnc(N3CCNCC3)nc21	> 11.4 µM (inactive)				> 9.22 µM (inactive)	> 46 µM (inactive)	inactive	inactive	inactive											
O=c1c(CCc2ccccc2)nc2cnc(N3CCNCC3)nc2n1Cc1ccc(F)cc1		-10.5% (inactive)		16.5% (inactive)	> 9.22 µM (inactive)	> 46 µM (inactive)	inactive			2.57% (inactive)	12.8	11.7	inactive	-14.8% (inactive)	10 µM (active)					
CN1CCN(c2nc(-c3ccc4c(c3)OCO4)nc3ccccc23)CC1	> 11.4 µM (inactive)	21.8% (inactive)		-4.65% (inactive)	> 46 µM (inactive)		inactive			8.71% (inactive)	28	35.9	20 µM (active)			17.8 µM (active)	15.8 µM (active)		inactive	
O=C(Nc1cccc(F)c1)N1CCCC2(CCNCC2)C1	> 11.4 µM (inactive)	-6.17% (inactive)	12.2% (inactive)	-5.47% (inactive)		> 46 µM (inactive)	inactive	inactive	inactive					8.67% (inactive)	inactive					inactive
